This is an account of results in PubChem BioAssay AID453 (PCMD, 2006).

Out of some 63,000 compounds screened, about 75 (0.1%) were called active. This excerpt belongs to a sample that is enriched for actives. Unmarked numbers belong to inactive results. Cut-off read from the data, not from the text of the source: active = inhibition above about 21%; inactive = the rest.

The target in the assay is Cathepsin B (Homo sapiens) (UniProt P07858). Nature of the assay: blockers of cathepsin B proteolysis – biochemical, fluorogenic substrate, primary screen (AID 453).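 Note: 0% = enzyme with no compound and 100% = no enzyme blank.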 The note with it: purified cathepsin B, fluorescence, stronger effect = higher value,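 tested at 10 µM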.
What is called inhibition is the change of the read-out against control, counted positive when it falls. Take `O=C(OCC(O)C(O)COC(=O)c1ccccc1)c1ccccc1` (stereo unspecified): the inhibition is 0.46%.

As for `CC1COC2C(O1)N(S(C)(=O)=O)CCN2S(C)(=O)=O` (stereo unspecified), the inhibition is 3.14%.

For `Cc1ccc2nc(NC(=O)C3CCN(S(=O)(=O)c4ccc5c(c4)oc(=O)n5C)CC3)sc2c1`, the inhibition was 4.26%.

`Cc1ccccc1-c1ccc(Nc2ccc(C(=O)N3CCOCC3)cc2)nn1`: the inhibition is 6.18%.

Turning to `COc1ccc(C2CC(c3ccccc3)Nc3ncnn32)cc1` (stereo unspecified), the inhibition was 7.13%.

In the case of `COc1c(O)cccc1-c1nnn(CCC(=O)OCC(=O)c2ccccc2)n1`, the inhibition is 0.08%.

On to `CC(C)OC(=O)c1cc(NC(=O)C2C3CCC(O3)C2C(=O)O)cc(C(=O)OC(C)C)c1` (stereo unspecified), for which the inhibition was 2.7%.

Turning to `N#CCCN(CCC#N)c1nnc(-c2ccccc2)s1`, the inhibition was 1.65%.

`Cc1ccc(-c2nn(-c3ccccc3)cc2CN(Cc2ccccc2)C(=O)CCC(=O)O)o1`: the inhibition is -3.71%.

As to `CC(C)OC(=O)c1sc2nc3c(cc2c1N)C(=O)CCC3`, the inhibition was 1.67%.

Take `Cc1cc(NC(=O)Nc2ccccc2)n(-c2ccccc2)n1`: the inhibition was 0.02%.

As for `CCCN1CCN(C(=O)Cn2ncc3ccccc32)CC1`, the inhibition was 0.47%.

As for `CC1(C)C/C(=C(/C#N)C(N)=O)CCO1`, the inhibition is 9.43%.

Consider `CCOc1ccc2[nH]c(=O)c(CN(CCCO)C(C)=O)cc2c1`, for which the inhibition is 2.29%.

Regarding `CCOC(=O)c1ccc(Nc2cc(C)nc3nc(C)nn23)cc1`, the inhibition is -3.59%.

Consider `O=C(CN(CC1CCCO1)C(=O)CNS(=O)(=O)c1ccccc1)NCc1ccccc1` (stereo unspecified), for which the inhibition was 6.19%.

On to `CCC(=O)c1ccc(OCC(O)CN2CC(C)OC(C)C2)cc1` (stereo unspecified), for which the inhibition is 1.68%.

Take `Cc1cc(NC(=O)CCC(=O)N(c2ccccc2)C(C(=O)NC2CCCC2)c2ccncc2)no1` (stereo unspecified): the inhibition is 0.19%.

In the case of `COc1ccc(CCNC(=O)CSc2nnc(-c3cccc(F)c3)o2)cc1OC`, the inhibition was 1.18%.

For the molecule `CCN(CC)CCCNC(=O)c1cc(-c2cccc(Cl)c2)on1`, the inhibition was 4.03%.

Take `C=CCn1c(C2CC(=O)N(c3ccc(C)cc3)C2)nc2ccccc21` (stereo unspecified): the inhibition is -1.25%.

On to `CC(=O)Nc1nonc1-c1nc2ccccc2n1Cc1ccccn1`, for which the inhibition was -4.81%.

Consider `COc1ccccc1-c1nnc(SCC(=O)N2CC(C)CC(C)C2)o1` (stereo unspecified), for which the inhibition was -0.15%.

Take `CCOC(=O)C1CCCN(C(=O)C2CCN(c3nnc(-n4cccc4)s3)CC2)C1` (stereo unspecified): the inhibition was 5.94%.

On to `Cc1ccc(-n2c(N)c(C(=O)N3CCOCC3)sc2=S)c(C)c1`, for which the inhibition was -2.06%.

Take `Cc1cc(NC(=O)CSc2nnc(-c3ccc(Cl)s3)o2)no1`: the inhibition was 1.24%.

Consider `CC(CCc1ccccc1)NC(=O)c1ccc(Br)o1` (stereo unspecified), for which the inhibition was -4.56%.

With `CC(C)c1nc(N2CCOCC2)c(C#N)c2c1COC(C)(C)C2`, the inhibition was 1.28%.

In the case of `CCC(=O)c1ccc(OCC(O)CN2C(=O)NC(C)(C)C2=O)cc1` (stereo unspecified), the inhibition is 2.56%.

Consider `Nc1nonc1-c1nc2ccccc2n1Cc1ccc(F)cc1`, for which the inhibition was 73.1% (active).

As for `O=C(CN1CCOc2ccccc21)N1CCC(Cc2ccccc2)CC1`, the inhibition is 0.85%.

For `C=CCOc1nc2c(c(=O)n(C)c(=O)n2C)n1Cc1ccc(Cl)cc1Cl`, the inhibition was 0.74%.

Consider `COc1ccc(CCN2C(=O)c3[nH]nc(-c4ccccc4O)c3C2c2ccc(C)cc2)cc1OC` (stereo unspecified), for which the inhibition is -1.75%.

For the molecule `CC(C)(C)n1nnnc1C(c1cccs1)N(Cc1cccnc1)CC1CCCO1` (stereo unspecified), the inhibition is 3.9%.

As for `COc1ccc(/C(O)=C2/C(=O)C(=O)N(CCCN(C)C)C2c2ccccc2)cc1OC` (stereo unspecified), the inhibition was 0.7%.

Consider `COCCCN1C(=O)C(=O)/C(=C(/O)c2ccc3c(c2)CC(C)O3)C1c1cccnc1` (stereo unspecified), for which the inhibition was 0.25%.

On to `CCCCOC(=O)Nc1nccs1`, for which the inhibition was 2.38%.

As to `OCc1nc(CO)n(Cc2ccccc2)n1`, the inhibition was 5.1%.

On to `Cc1ccc(NC(=O)CN(C)S(=O)(=O)c2cnc[nH]2)cc1C`, for which the inhibition was 3.83%.

For the molecule `CCOC(=O)N1CCC(NC(=O)CCc2cn(C)c3ccccc23)CC1`, the inhibition is -2.17%.

Turning to `Cc1nc2c(-c3ccc(F)cc3)c(C)nn2c(C)c1CCC(=O)N1CCN(c2ccccn2)CC1`, the inhibition was -0.57%.

For `CCCCOC(=O)c1[nH]c(C)c(C(=O)OC)c1C`, the inhibition was 4.33%.

For the molecule `CCc1nc(Nc2ccc3nccnc3c2)c2oc3ccccc3c2n1`, the inhibition was -2.31%.

Regarding `CCOc1ccccc1C1NC(=O)NC(C)=C1C(=O)OCc1ccco1` (stereo unspecified), the inhibition was 2.19%.

Take `Cc1ccsc1CNn1cnnc1SCc1ccccc1F`: the inhibition was 2.13%.

On to `COCCN(C(=O)CCC(=O)Nc1ccccn1)C(C(=O)NCCC(C)C)c1ccc(OC)cc1` (stereo unspecified), for which the inhibition is -1.72%.

As for `Cn1c(CNc2nc(-c3ccccc3)cs2)nnc1SCC(=O)c1ccccc1`, the inhibition was -1.17%.

As to `CCCCSc1nc2c(c(=O)n1CC)SC(C)C2` (stereo unspecified), the inhibition is -3.44%.

On to `COc1ccc(-c2nnc(SCC(=O)c3ccco3)n2-c2ccccc2)cc1`, for which the inhibition was 0.87%.

Take `COc1ccc(Cc2nnnn2CC(=O)O)cc1`: the inhibition was -2.08%.

As for `Fc1ccc(Br)cc1/C=N/n1cnnc1`, the inhibition is 3.66%.

With `c1ccc(CCC2=NCCn3cccc32)cc1`, the inhibition is 4.22%.

Take `Cc1cc(N=CC2=C(O)CCCC2=O)no1`: the inhibition was -1.03%.

Take `N#CCSc1nc2ccccc2c(=O)n1-c1ccccc1`: the inhibition is 5.09%.

As to `CCCOc1ccc(C2C(C(=O)c3ccc(C)o3)=C(O)C(=O)N2CCCn2ccnc2)cc1` (stereo unspecified), the inhibition is 2.38%.

For the molecule `Cc1cccc(-c2noc(-c3ccc(F)cc3)n2)c1`, the inhibition was 3.17%.

On to `Cc1nnc(N(Cc2ccco2)C(=O)c2ccno2)s1`, for which the inhibition is -4.93%.

Turning to `C/C(=C(\C#N)C(=O)NCCCN1CCOCC1)N(C)C`, the inhibition was 2.66%.

For the molecule `O=C(COc1ccc(Cl)cc1)Nc1ccccc1CO`, the inhibition was -0.12%.

Regarding `CCOc1cc(C(=O)Nc2ncccn2)cc(OCC)c1OCC`, the inhibition is -3.7%.

With `CCCCC(=O)Nc1ccc(C(=O)NCCCn2ccnc2)cc1`, the inhibition was -0.94%.

As to `Cc1ccc(NC(=O)CSc2nnc(-c3cnccn3)n2Cc2ccco2)cc1C`, the inhibition was 3.51%.

As to `O=C(C1CCN(S(=O)(=O)c2cnc[nH]2)CC1)N1CCN(Cc2ccc3c(c2)OCO3)CC1`, the inhibition is 5.41%.

Regarding `CCOC(=O)N1CCN(C(=O)C2CCCN(c3ncnc4c3sc3cccc(F)c34)C2)CC1` (stereo unspecified), the inhibition was -3.56%.

For `Cc1ccc(-n2c(Cc3cccs3)nnc2SCC(=O)OC(C)C)cc1`, the inhibition is 11.1%.

Take `CCCc1nc2c3cnn(-c4cccc(Cl)c4)c3ncn2n1`: the inhibition was -2.64%.

Regarding `COc1ccc(N2C(=O)C3CCCN3C2c2cccs2)cc1` (stereo unspecified), the inhibition was 2.37%.

In the case of `CCC(c1nnnn1C1CCCC1)N1CCN(C(=O)c2ccco2)CC1` (stereo unspecified), the inhibition was 4.25%.

For `CC(=O)Oc1cc2c(C(=O)NCCN3CCOCC3)c(C)oc2c2ccccc12`, the inhibition was -1.15%.

With `CCOCCOC(=O)C1=C(C)N(C)C(=O)NC1c1ccccc1F` (stereo unspecified), the inhibition is 1.21%.

Take `Cc1ccc(CC2CC(=O)N(c3ccc4c(c3)OCCO4)C2=O)cc1` (stereo unspecified): the inhibition is 3.98%.

Consider `CC1(C)CC(=O)C(C2=NC(C)(C)Cc3ccccc32)=C(O)C1`, for which the inhibition was 0.19%.

Regarding `CCOC(=O)CCc1c(C)c(C#N)c2[nH]c3ccccc3n2c1=O`, the inhibition is 2.21%.

`CN1CCN(c2nc3c(c(=O)[nH]c(=O)n3C)n2Cc2cccc3ccccc23)CC1`: the inhibition was 5.25%.

On to `CCCn1c(C(O)c2cc(OC)ccc2OC)nc2ccccc21` (stereo unspecified), for which the inhibition was 5.72%.

For `Nc1scc(-c2ccncc2)c1Cl`, the inhibition was 3.27%.

Regarding `COC(=O)Nc1nc2ccc(Sc3ccccc3)cc2[nH]1`, the inhibition was 4.96%.

Regarding `NC(=O)CSc1c[nH]c2ccccc12`, the inhibition was 0.81%.

On to `CC(=O)N(CN1C(=O)C2CC=CCC2C1=O)c1cccc(Cl)c1` (stereo unspecified), for which the inhibition was -3.62%.

Regarding `O=C(CSc1nnnn1C1CCCC1)Nc1ccc2c(c1)OCCO2`, the inhibition is -2.88%.

On to `CC(C)(C)Oc1ncc(Br)c(OC(C)(C)C)n1`, for which the inhibition is -1.01%.

Take `CCOC(=O)c1[nH]c2ccccc2c1N=C(C)N(CC)CC`: the inhibition is -1.09%.

As to `CCCCN=C(N)/C(C(=O)OCC)=C(\O)c1ccc(OC)cc1`, the inhibition was -2.85%.

Consider `Cc1nonc1NC(=O)c1ccccc1Br`, for which the inhibition is -1.31%.

Take `CCCOc1ccc(/C(O)=C2/C(=O)C(=O)N(CCN(C)C)C2c2ccc(OC)c(OC)c2)cc1` (stereo unspecified): the inhibition is 0.77%.

Regarding `CC(C)Oc1ccc(C(=O)Nc2cc(=O)n(C)c(=O)n2C)cc1`, the inhibition was -1.53%.

Consider `CSc1ncccc1C(=O)OCC(=O)N1CCOCC1`, for which the inhibition was 4.46%.

For the molecule `C=C(Br)CN1CCN(CC(=C)Br)CC1`, the inhibition is 8.43%.

Turning to `CCOC(=O)N1CCC(Nc2c(NCCCN3CCN(c4ccc(OC)cc4)CC3)c(=O)c2=O)CC1`, the inhibition was 4.27%.

Turning to `Cc1onc(-c2ccccc2)c1C(=O)N1CCOCC1`, the inhibition is 6.53%.

For `Cc1ccccc1C(=O)Nc1cccc(-c2nnc(SCC(=O)O)n2C)c1`, the inhibition is 0.46%.

`O=C1N=C(N2CCOCC2)CS1`: the inhibition is 3.2%.

`CCOC(=O)CCc1c(C)c2ccc(OCc3nn[nH]n3)c(C)c2oc1=O`: the inhibition was 1.69%.

For `COCCn1c(-c2ccc(OC)c(OC)c2)nc2ccccc21`, the inhibition is 4.56%.

Turning to `O=c1oc2c(CN3CCCCC3)c(O)ccc2c2c1CCCCC2`, the inhibition is -33.1%.

For `CCOc1ccccc1C(=O)NCc1ccco1`, the inhibition is -3.58%.
